For 40 compounds, AC50 and outcome results are on record in PubChem BioAssay (EPA / NIEHS).

Active and inactive are the calls of the source. How the source made its calls: active means hit-call score of the fitted dose curve at least 0.9, where 1 is the maximum; inactive means score below 0.9.

Chain of Retinoic acid receptor alpha (Homo sapiens) (P10276 whole entry, looked up): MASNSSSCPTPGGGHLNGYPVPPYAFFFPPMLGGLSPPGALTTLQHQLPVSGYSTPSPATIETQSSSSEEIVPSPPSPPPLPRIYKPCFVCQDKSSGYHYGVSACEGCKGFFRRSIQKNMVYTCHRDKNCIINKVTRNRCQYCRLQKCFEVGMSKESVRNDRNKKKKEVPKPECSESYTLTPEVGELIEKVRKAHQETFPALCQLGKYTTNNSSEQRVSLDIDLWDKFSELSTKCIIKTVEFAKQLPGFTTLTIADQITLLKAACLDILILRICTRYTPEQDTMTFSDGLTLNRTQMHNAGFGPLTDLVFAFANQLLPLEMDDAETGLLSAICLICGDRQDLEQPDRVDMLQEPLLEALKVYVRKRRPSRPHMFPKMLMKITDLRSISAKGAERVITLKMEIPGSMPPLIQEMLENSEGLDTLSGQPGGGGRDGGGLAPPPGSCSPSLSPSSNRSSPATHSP

The test concerns the target Retinoic acid receptor alpha (Homo sapiens) (UniProt P10276). As to the kind of experiment: ATG_DR5_RAR_CIS: Attagene CIS-FACTORIAL HepG2 Assay for human Retinoic Acid Receptor Alpha (RARE), DR5 submotif (AID 2282934).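 On AC50: reporter responds to endogenous RAR alpha beta and gamma in HepG2 not RARA alone.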 Particulars: HepG2 Attagene cis-factorial RARE DR5 reporter, mRNA; actives raise or lower the signal. As for the experimental part: ATG_CIS is a cell-based, multiplexed-readout assay that uses HepG2, a human liver cell line, with measurements taken at 24 hours after chemical dosing in a 24-well plate.ATG_DR5_RAR_CIS is one of 52 assay component(s) measured or calculated from the ATG_CIS assay. It is designed to make measurements of mRNA induction, a form of inducible reporter, as detected with fluorescence intensity signals by Reverse transcription polymerase chain reaction (RT-PCR) and Capillary electrophoresis technology.Data from the assay component ATG_DR5_RAR_CIS was analyzed into 1 assay endpoint. This assay endpoint, ATG_DR5_CIS, was analyzed with bidirectional fitting relative to DMSO as the negative control and baseline of activity. Using a type of inducible reporter, measures of mRNA for gain or loss-of-signal activity can be used to understand the reporter gene at the transcription factor-level as they relate to the gene RARA and RARB and RARG. Furthermore, this assay endpoint can be referred to as a primary readout, because this assay has produced multiple assay endpoints where this one serves a reporter gene function. To generalize the intended target to other relatable targets, this assay endpoint is annotated to the nuclear receptor intended target family, where the subfamily is non-steroidal.
Human liver HepG2 cells are transiently transfected with multiple reporter transcription units (MRTUs) in 6-well plates using FuGene 6 reagent (Roche; 3 ml FuGene/1 mg DNA). The MRTU constructs are regulated by a cis-regulating element (promoter). […] A major difference between the CIS and TRANS system is that in CIS activities of endogenous TFs are measured, whereas the TRANS assay evaluates changes in activities of exogenous, chimeric NR-Gal4 proteins. […] At the end of 24 hour incubation, total RNA was isolated using TriZol reagent (Invitrogen). The isolated RNA is then reverse-transcribed using oligo(dT) primer and Mo-MLV reverse transcriptase (Invitrogen) with DNAse I (Ambion) treatment for 30 min. The one-tenth of the produced cDNA was amplified by PCR using Taq DNA polymerase (Invitrogen) and two reporter sequence-specific primers. The PCR products were fluorescently labeled by primer extension with 6-arboxyfluorescein (6-FAM) 5'-labeled reporter sequence-specific primer (2 min at 95 C, 20 s at 68 C and 10 min at 72 C) and these products were digested with 5U of HpaI (New England Biolabs) for 2h at 37 C. The fragments were purified using Qiaquick PCR columns (Qiagen), analyzed on an ABI 3130xL genetic analyzer (Applied Biosystems) with peak positions identified by using a set of X-rhodamine (ROX)-labeled MapMarker1000 molecular weight standards (BioVentures). The raw capillary electrophoresis data was processed using Attagraph software (Attagene).
For orientation: AC50 means the concentration giving half of the maximal activity seen. Take `C=Cc1ccncc1`: the AC50 is 27 µM (active).

As to `Cc1cccc(Nc2ccccc2)c1`, the outcome was inactive.

For the compound `C[C@H]1C[C@@H](O)CC(C)(C)C1`, the outcome was inactive.

As for `CCc1cc(C(C)(C)C)c(O)c(C(C)(C)C)c1`, the concentration at half-maximal activity (AC50) was 5.23 µM (active).

For the compound `CCCCCCOCCOCCO`, the compound was classed as inactive.

On to `CC(C)C(OC(=O)c1ccccc1)C(C)(C)COC(=O)c1ccccc1` (stereo not given), for which the result was inactive.

With `N#Cc1ccc(CC(=O)c2cccc(C(F)(F)F)c2)cc1`, the call was inactive.

Regarding `CCCCCCC(C)Nc1ccc(Nc2ccccc2)cc1` (stereo not given), the call was inactive.

Consider `C=C(C#N)C(=O)OCC`, for which the compound was called inactive.

Turning to `Cc1ncc[nH]1`, the compound was called inactive.

In the case of `C=C(C)C(=O)OCC(CC)(COC(=O)C(=C)C)COC(=O)C(=C)C`, the compound was called inactive.

Consider `CCOc1ccc(N=Nc2ccc(C=Cc3ccc(N=Nc4ccc(OCC)cc4)cc3S(=O)(=O)O)c(S(=O)(=O)O)c2)cc1`, for which the compound was called inactive.

On to `CCCOCCO`, for which the result was inactive.

As to `CCCCCCCCCCCCS(=O)(=O)Cl`, the outcome was inactive.

Regarding `C=C(CC(=O)O)C(=O)O`, the compound was classed as inactive.

As to `CCCCCCCCCCCC(=O)OCC(O)CO` (stereo not given), the AC50 is 100 µM (active).

Take `CCNCCO`: the compound was classed as inactive.

Turning to `CCCCC(CC)COC(C)=O` (stereo not given), the call was inactive.

As for `O=c1[nH]c(=O)c2cn[nH]c2[nH]1`, the outcome was inactive.

For the compound `CCCCCCCCCCCC(=O)OC[C@@H](O)[C@H]1OC[C@H](O)[C@H]1O`, the compound was classed as inactive.

In the case of `C=CCCC(=O)/C=C/C1C(C)=CCCC1(C)C` (stereo not given), the result was inactive.

Consider `CCCCC(CC)(CO)CO`, for which the call was inactive.

In the case of `COc1cc(C(C)C)ccc1C`, the compound was called inactive.

As for `COc1ccc(N)c([N+](=O)[O-])c1`, the compound was classed as inactive.

Regarding `O=[N+]([O-])c1ccc(O)cc1C(F)(F)F`, the result was inactive.

On to `CC1(C)CCC[C@]2(C)[C@H]3CCO[C@]3(C)CC[C@@H]12`, for which the outcome was inactive.

Turning to `CN(C)CCOc1ccc(/C(=C(/CCCl)c2ccccc2)c2ccccc2)cc1`, the result was inactive.

As for `[O-]n1ccccc1=S.[O-]n1ccccc1=S.[Zn+2]`, the compound was classed as inactive.

Regarding `CCCCOC(=O)CCCCCCCC(=O)OCCCC`, the outcome was inactive.

As for `CCCCCCCCCC(=O)OC`, the call was inactive.

Take `CCCCCCCCc1ccc(S(=O)(=O)O)cc1`: the compound was classed as inactive.

In the case of `CC(=O)c1c(C)c([N+](=O)[O-])c(C(C)(C)C)c([N+](=O)[O-])c1C`, the AC50 is 1.6 µM (active).

With `Cc1cc(C)nc(NS(=O)(=O)c2ccc(N)cc2)n1`, the compound was classed as inactive.

As to `CCCCCCC(=O)c1ccccc1`, the AC50 was 101 µM (active).

Take `C/C=C(\C)C(=O)OCCc1ccccc1`: the call was inactive.

With `COc1ccc(CCO)cc1`, the outcome was inactive.

As for `CCOC(=O)COC(=O)c1cc(Oc2ccc(C(F)(F)F)cc2Cl)ccc1[N+](=O)[O-]`, the call was inactive.

Take `N[C@@H](Cc1cc(I)c(Oc2cc(I)c(O)c(I)c2)c(I)c1)C(=O)O`: the outcome was inactive.

As for `C=C1C[C@]23C[C@@]1(O)CC[C@H]2[C@@]12C=C[C@H](O)[C@@](C)(C(=O)O1)[C@H]2[C@@H]3C(=O)O`, the call was inactive.

As to `COc1ccc(OC)c(N=Nc2c(O)ccc3ccccc23)c1`, the outcome was inactive.
